Experiments:
Assay in all cases: DAPPL (digital affinity profiling via proximity ligation, sequencing); 10 mM Tris-HCl pH 7.5, 50 mM NaCl, 1 mM DTT, 4% glycerol, room temperature, 30 min; GST-TFs on glutathione beads, 16-mer random dsDNA library, 0.1% formaldehyde crosslink after washing; high values mean tight binding
Conditions in all cases: protein: recombinant; tags: N-terminal GST; dsDNA, one strand shown
FLI1 = molecular target: T1, FLI1 (Homo sapiens, UniProt Q01543 1-452)
T1 sequence: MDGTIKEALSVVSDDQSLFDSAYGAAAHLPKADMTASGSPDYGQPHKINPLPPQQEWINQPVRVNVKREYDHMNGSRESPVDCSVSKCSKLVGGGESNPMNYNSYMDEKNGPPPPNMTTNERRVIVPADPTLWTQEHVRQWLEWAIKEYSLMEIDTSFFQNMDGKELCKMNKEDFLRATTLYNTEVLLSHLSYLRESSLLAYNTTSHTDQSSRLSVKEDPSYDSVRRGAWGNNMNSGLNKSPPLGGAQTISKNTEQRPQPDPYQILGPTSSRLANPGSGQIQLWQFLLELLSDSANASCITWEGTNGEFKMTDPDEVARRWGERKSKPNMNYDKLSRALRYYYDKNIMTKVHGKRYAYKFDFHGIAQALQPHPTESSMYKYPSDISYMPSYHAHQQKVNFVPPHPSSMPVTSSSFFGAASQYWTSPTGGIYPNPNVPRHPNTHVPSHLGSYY
Outline: (§1)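 Each value of binding signal is a hexamer's read frequency for a factor divided by the same hexamer's frequency in the tag-only sample. Barcoded, bead-captured GST fusions of human transcription factors made in yeast were pooled with that sample and incubated with 200 nmole of a random double-stranded 16-mer DNA library in Tris/NaCl/DTT/glycerol buffer at room temperature for 30 min. Washing, 0.1% formaldehyde crosslinking, proximity ligation, PCR and Illumina NextSeq500 sequencing followed.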

ELK1 = molecular target: T2, ELK1 (Homo sapiens, UniProt P19419 1-428)
T2 sequence: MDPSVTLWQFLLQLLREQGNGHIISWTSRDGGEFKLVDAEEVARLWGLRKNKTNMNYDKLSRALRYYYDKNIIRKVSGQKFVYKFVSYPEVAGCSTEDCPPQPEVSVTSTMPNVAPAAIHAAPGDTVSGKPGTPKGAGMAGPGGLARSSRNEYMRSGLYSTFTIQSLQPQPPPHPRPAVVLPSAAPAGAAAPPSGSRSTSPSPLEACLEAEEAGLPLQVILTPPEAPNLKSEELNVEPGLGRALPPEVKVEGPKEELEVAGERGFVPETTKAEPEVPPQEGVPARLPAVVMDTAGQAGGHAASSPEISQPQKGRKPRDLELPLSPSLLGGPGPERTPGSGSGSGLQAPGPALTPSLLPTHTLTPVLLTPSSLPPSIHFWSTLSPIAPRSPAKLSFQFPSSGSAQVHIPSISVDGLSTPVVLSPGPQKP
Outline: as §1

GABPA = molecular target: T3, GABPA (Homo sapiens, UniProt Q06546 1-454)
T3 sequence: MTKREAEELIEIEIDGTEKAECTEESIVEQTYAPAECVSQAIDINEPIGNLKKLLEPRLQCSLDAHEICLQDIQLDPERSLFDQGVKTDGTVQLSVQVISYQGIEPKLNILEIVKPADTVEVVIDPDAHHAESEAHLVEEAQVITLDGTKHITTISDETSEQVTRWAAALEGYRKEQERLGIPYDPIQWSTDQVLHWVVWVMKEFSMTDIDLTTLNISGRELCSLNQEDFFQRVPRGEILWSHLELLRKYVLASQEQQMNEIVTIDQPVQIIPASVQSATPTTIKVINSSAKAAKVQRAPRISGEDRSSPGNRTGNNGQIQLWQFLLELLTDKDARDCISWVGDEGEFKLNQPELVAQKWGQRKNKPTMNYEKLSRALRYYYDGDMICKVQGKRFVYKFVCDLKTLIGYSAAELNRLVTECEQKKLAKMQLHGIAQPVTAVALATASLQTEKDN
Outline: as §1

ERG = molecular target: T4, ERG (Homo sapiens, UniProt P11308 1-479)
T4 sequence: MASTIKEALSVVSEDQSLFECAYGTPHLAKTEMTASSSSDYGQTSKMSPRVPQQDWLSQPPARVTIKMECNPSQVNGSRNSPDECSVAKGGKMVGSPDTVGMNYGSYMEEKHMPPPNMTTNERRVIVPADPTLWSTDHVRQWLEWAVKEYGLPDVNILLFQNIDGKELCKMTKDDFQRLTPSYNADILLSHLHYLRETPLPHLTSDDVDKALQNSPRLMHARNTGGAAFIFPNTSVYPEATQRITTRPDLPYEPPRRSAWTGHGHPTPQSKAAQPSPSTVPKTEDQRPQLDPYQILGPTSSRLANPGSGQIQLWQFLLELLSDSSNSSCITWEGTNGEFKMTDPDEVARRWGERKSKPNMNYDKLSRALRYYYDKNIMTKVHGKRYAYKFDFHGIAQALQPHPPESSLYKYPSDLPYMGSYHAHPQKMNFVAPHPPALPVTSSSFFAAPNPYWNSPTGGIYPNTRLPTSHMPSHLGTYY
Outline: as §1

ELF1 = ELF1 (Homo sapiens, UniProt P32519 1-619)
ELF1, sequence (P32519 whole entry): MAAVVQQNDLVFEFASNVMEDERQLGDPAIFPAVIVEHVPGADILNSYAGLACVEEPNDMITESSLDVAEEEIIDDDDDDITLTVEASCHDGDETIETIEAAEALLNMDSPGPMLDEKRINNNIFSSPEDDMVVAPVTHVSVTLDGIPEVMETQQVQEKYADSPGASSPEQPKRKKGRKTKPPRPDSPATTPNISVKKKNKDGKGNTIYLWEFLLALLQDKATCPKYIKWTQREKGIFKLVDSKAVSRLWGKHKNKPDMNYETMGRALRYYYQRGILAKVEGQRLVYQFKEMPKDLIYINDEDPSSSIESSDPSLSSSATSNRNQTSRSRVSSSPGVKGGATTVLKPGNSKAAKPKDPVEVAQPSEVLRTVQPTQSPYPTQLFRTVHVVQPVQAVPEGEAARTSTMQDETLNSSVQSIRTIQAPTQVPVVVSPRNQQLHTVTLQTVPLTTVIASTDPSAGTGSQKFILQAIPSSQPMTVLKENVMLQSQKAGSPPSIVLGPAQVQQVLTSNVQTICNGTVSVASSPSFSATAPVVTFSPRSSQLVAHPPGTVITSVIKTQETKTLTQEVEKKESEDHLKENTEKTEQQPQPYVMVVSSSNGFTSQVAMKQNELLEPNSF
Outline: as §1

EHF = molecular target: T5, EHF (Homo sapiens, UniProt Q9NZC4 1-300)
T5 sequence: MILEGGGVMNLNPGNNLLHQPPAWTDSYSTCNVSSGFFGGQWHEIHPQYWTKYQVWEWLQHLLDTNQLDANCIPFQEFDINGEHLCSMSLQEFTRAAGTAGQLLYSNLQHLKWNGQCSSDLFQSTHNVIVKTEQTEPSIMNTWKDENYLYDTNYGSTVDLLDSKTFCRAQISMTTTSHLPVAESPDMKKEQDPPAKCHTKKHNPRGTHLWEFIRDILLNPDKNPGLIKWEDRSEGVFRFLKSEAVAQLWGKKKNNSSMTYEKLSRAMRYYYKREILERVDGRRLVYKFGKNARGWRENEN
Outline: as §1

SPI1 = SPI1 (Homo sapiens, UniProt P17947 1-270)
Outline: as §1

SPIB = SPIB (Homo sapiens, UniProt Q01892 1-262)
SPIB, sequence (Q01892 whole entry): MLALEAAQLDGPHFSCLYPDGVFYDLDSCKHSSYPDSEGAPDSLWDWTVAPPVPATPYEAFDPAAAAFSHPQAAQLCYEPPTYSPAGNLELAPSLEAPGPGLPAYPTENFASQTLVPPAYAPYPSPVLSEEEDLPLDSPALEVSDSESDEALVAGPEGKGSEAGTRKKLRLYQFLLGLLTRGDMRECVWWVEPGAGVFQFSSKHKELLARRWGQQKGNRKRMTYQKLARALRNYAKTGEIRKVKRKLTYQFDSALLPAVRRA
Outline: as §1

ELK3 = molecular target: T6, ELK3 (Homo sapiens, UniProt P41970 1-407)
T6 sequence: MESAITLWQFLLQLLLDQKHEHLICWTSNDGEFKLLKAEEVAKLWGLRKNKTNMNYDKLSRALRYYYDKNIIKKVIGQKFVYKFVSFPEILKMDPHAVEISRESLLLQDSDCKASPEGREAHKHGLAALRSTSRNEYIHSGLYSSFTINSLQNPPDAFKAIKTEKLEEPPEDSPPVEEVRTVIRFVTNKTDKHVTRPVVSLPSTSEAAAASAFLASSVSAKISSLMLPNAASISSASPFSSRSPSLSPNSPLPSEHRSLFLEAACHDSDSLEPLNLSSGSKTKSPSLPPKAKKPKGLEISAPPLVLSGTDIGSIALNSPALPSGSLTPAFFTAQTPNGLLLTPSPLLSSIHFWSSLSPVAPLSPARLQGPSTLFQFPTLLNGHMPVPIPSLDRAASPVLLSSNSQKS
Outline: as §1

Row | Sequence | binding signal (FLI1) | binding signal (ELK1) | binding signal (GABPA) | binding signal (ERG) | binding signal (ELF1) | binding signal (EHF) | binding signal (SPI1) | binding signal (SPIB) | binding signal (ELK3)
1 | CTCCAT | 1.34 fold enrichment (6-mer frequency, TF over GST control) | 1.38 fold enrichment (6-mer frequency, TF over GST control) | 1.31 fold enrichment (6-mer frequency, TF over GST control) | 1.34 fold enrichment (6-mer frequency, TF over GST control) | 1.34 fold enrichment (6-mer frequency, TF over GST control) | 1.37 fold enrichment (6-mer frequency, TF over GST control) | 1.32 fold enrichment (6-mer frequency, TF over GST control) | 1.25 fold enrichment (6-mer frequency, TF over GST control) | 1.36 fold enrichment (6-mer frequency, TF over GST control)
2 | ATGTCC | 1.56 fold enrichment (6-mer frequency, TF over GST control) | 1.53 fold enrichment (6-mer frequency, TF over GST control) | 1.54 fold enrichment (6-mer frequency, TF over GST control) | 1.75 fold enrichment (6-mer frequency, TF over GST control) | 1.58 fold enrichment (6-mer frequency, TF over GST control) | 1.54 fold enrichment (6-mer frequency, TF over GST control) | 1.35 fold enrichment (6-mer frequency, TF over GST control) | 1.55 fold enrichment (6-mer frequency, TF over GST control) | 1.75 fold enrichment (6-mer frequency, TF over GST control)
3 | ACGTTA | 1.11 fold enrichment (6-mer frequency, TF over GST control) | 1.14 fold enrichment (6-mer frequency, TF over GST control) | 1.11 fold enrichment (6-mer frequency, TF over GST control) | 1.21 fold enrichment (6-mer frequency, TF over GST control) | 1.19 fold enrichment (6-mer frequency, TF over GST control) | 1.11 fold enrichment (6-mer frequency, TF over GST control) | 1.19 fold enrichment (6-mer frequency, TF over GST control) | 1.06 fold enrichment (6-mer frequency, TF over GST control) | 1.3 fold enrichment (6-mer frequency, TF over GST control)
4 | ATAAGC | 1.02 fold enrichment (6-mer frequency, TF over GST control) | 1.09 fold enrichment (6-mer frequency, TF over GST control) | 1.11 fold enrichment (6-mer frequency, TF over GST control) | 1.08 fold enrichment (6-mer frequency, TF over GST control) | 1.1 fold enrichment (6-mer frequency, TF over GST control) | 1.05 fold enrichment (6-mer frequency, TF over GST control) | 1.01 fold enrichment (6-mer frequency, TF over GST control) | 1.11 fold enrichment (6-mer frequency, TF over GST control) | 1.05 fold enrichment (6-mer frequency, TF over GST control)
5 | ATTAAC | 1.29 fold enrichment (6-mer frequency, TF over GST control) | 1.16 fold enrichment (6-mer frequency, TF over GST control) | 1.22 fold enrichment (6-mer frequency, TF over GST control) | 1.21 fold enrichment (6-mer frequency, TF over GST control) | 1.32 fold enrichment (6-mer frequency, TF over GST control) | 1.16 fold enrichment (6-mer frequency, TF over GST control) | 1.18 fold enrichment (6-mer frequency, TF over GST control) | 1.24 fold enrichment (6-mer frequency, TF over GST control) | 1.26 fold enrichment (6-mer frequency, TF over GST control)
6 | TACAAT | 1.29 fold enrichment (6-mer frequency, TF over GST control) | 1.28 fold enrichment (6-mer frequency, TF over GST control) | 1.32 fold enrichment (6-mer frequency, TF over GST control) | 1.29 fold enrichment (6-mer frequency, TF over GST control) | 1.3 fold enrichment (6-mer frequency, TF over GST control) | 1.38 fold enrichment (6-mer frequency, TF over GST control) | 1.25 fold enrichment (6-mer frequency, TF over GST control) | 1.26 fold enrichment (6-mer frequency, TF over GST control) | 1.21 fold enrichment (6-mer frequency, TF over GST control)
7 | GGAAAC | 1.2 fold enrichment (6-mer frequency, TF over GST control) | 1.35 fold enrichment (6-mer frequency, TF over GST control) | 1.25 fold enrichment (6-mer frequency, TF over GST control) | 1.57 fold enrichment (6-mer frequency, TF over GST control) | 1.22 fold enrichment (6-mer frequency, TF over GST control) | 1.47 fold enrichment (6-mer frequency, TF over GST control) | 1.25 fold enrichment (6-mer frequency, TF over GST control) | 1.39 fold enrichment (6-mer frequency, TF over GST control) | 1.43 fold enrichment (6-mer frequency, TF over GST control)

From publication PMC7862700, “An all-to-all approach to the identification of sequence-specific readers for epigenetic DNA modifications on cytosine”
